Source: PubChem
Only a selection was taken, and hits are over-represented in it overall.
CBX7 AlphaScr = CBX7 inhibition, primary AlphaScreen | AlphaScreen His6-CBX7 / biotin-H3K27me3 peptide binding; active compounds read low | normalised signal (fraction of DMSO) (concentration not given with the values) | 1.1% of 66,000 active; in the data active = normalised signal below about 0.5
Target sequence (O95931 whole entry, looked up): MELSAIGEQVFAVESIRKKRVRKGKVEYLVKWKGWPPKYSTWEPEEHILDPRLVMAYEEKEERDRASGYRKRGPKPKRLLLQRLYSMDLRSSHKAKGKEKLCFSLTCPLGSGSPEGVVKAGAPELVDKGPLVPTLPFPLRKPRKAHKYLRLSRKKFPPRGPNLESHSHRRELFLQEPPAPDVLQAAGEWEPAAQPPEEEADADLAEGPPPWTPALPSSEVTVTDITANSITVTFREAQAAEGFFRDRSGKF
* marks the source's active call; other numbers are inactive results; ! = not confirmed by another sample.

For Cc1cccc(Nc2nc3ccccc3nc2-n2nc(C)cc2C)c1 the results were CBX7 AlphaScr 2.6.
For Cc1ccc(C(CCN2CCOCC2)c2ccccc2)c(O)c1 (centres undefined) the results were CBX7 AlphaScr 0.88.
CCOC(=O)c1cnc2ccc(OCC)cc2c1Nc1ccc(OCC)cc1 was read as CBX7 AlphaScr 1.1.
`c1ccc(-c2nc(-c3c[nH]c4ccccc34)[nH]c2-c2ccccc2)cc1` gave CBX7 AlphaScr 0.8.
Cc1ccc(S(=O)(=O)c2nc(-c3ccccc3F)oc2N2CCCCC2)cc1 was read as CBX7 AlphaScr 0.48*.
Cc1ccccc1CN1C(=O)C(O)(CC(=O)c2ccccc2)c2ccccc21 (centres undefined) was read as CBX7 AlphaScr 0.91.
For COCCNC(=O)Cn1nc(-c2ccc(Cl)cc2)ccc1=O the results were CBX7 AlphaScr 1.
Cc1ccc(NCc2nc3ccccc3n2Cc2ccccc2)cc1 was read as CBX7 AlphaScr 0.85.
Screening CCc1ccc(NC(=O)c2cccc3c2C(=O)N(c2ccc(OC)cc2)C3)cc1 returned CBX7 AlphaScr 0.73.
`CC(C)Oc1cc(-n2nc(-c3ccccc3)cc2-c2ccccc2)ncn1` gave CBX7 AlphaScr 1.2.
Screening COc1ccccc1/C=C/c1nc(-c2ccc(OCC(N)=O)cc2)no1 returned CBX7 AlphaScr 1.
Screening CCCCNC(=O)c1sc2nc(-c3ccc(OC)cc3)cn2c1C returned CBX7 AlphaScr 1.
Screening Cc1cc(C)c(NC(=O)C2CCCN2CCCN(C)C)c(C)c1 (centres undefined) returned CBX7 AlphaScr 1.1.
For CCOc1ccc(C(=O)Nc2ccc3oc(-c4cccnc4)nc3c2)cc1Cl the results were CBX7 AlphaScr 1.
`Cc1ccc(Nc2c(-c3ccccn3)nc3ccc(C)cn23)cc1` gave CBX7 AlphaScr 0.084*.
CC1CCC(NC(=O)c2ccc3nc(N4CCOCC4)sc3c2)CC1 (centres undefined) was read as CBX7 AlphaScr 1.1.
COCCN1Cc2cccc(C(=O)N3CCC(N4CCCCC4)CC3)c2C1=O was read as CBX7 AlphaScr 0.95.
Screening CSCC[C@@H](C(=O)Nc1ccc(C)c(F)c1)N1Cc2ccccc2C1=O returned CBX7 AlphaScr 0.53.
For O=C(CSc1n[nH]c(-c2ccncc2)n1)c1ccc(Br)cc1 the results were CBX7 AlphaScr 0.23*.
For CN1CCN(c2nc3ccccc3nc2NS(=O)(=O)c2ccc(Br)cc2)CC1 the results were CBX7 AlphaScr 0.83.
Screening COc1ccc(-c2cn(-c3ccc(Cl)cc3)c(SCC(=O)Nc3ccc(F)cc3)n2)cc1OC returned CBX7 AlphaScr 0.45*.
Screening CCCc1nc(Nc2nc3ccccc3o2)ncc1C(=O)OCC returned CBX7 AlphaScr 1.1.
For CCOC(=O)N1CCN(C(=O)C2CCN(C(=O)c3cc4sccc4n3CC)CC2)CC1 the results were CBX7 AlphaScr 0.92.
Screening CCn1cc(C(=O)N2CCCCC2)c(=O)c2ccc(C)nc21 returned CBX7 AlphaScr 1.1.
Screening COc1ccc(-c2c(-c3ccc(OC)cc3O)n[nH]c2C)cc1 returned CBX7 AlphaScr 0.66.
For c1cncc(-c2nnc3ccc4ccccc4n23)c1 the results were CBX7 AlphaScr 0.36*.
For CC(C)NC(=O)c1cnn2c(C(F)(F)F)cc(-c3ccc(Br)cc3)nc12 the results were CBX7 AlphaScr 1.
Screening COc1ccc(C2C(C(=O)Nc3ccc(C)c(F)c3)CCC(=O)N2c2ccc(OC)cc2)cc1 (centres undefined) returned CBX7 AlphaScr 1.
Screening CCOC(=O)N1CCC(Nc2c(NCC3CCN(Cc4cccc(C)c4)CC3)c(=O)c2=O)CC1 returned CBX7 AlphaScr 1.
Screening COc1cccc(-c2nnc(NC(=O)c3ccc(S(=O)(=O)N(C)C)cc3)o2)c1 returned CBX7 AlphaScr 0.23*.
COc1cccc(-c2nc(-c3ccccc3)c(-c3cccs3)[nH]2)c1 was read as CBX7 AlphaScr 0.95.
`CC(C)c1ccc2oc(-c3ccc(NC(=O)c4ccccc4F)cc3)nc2c1` gave CBX7 AlphaScr 1.
`CCOCCCNC(=O)CCC(=O)Nc1ccc2nc(N3CCN(C)CC3)cc(C)c2c1` gave CBX7 AlphaScr 1.1.
Cc1ccccc1Nc1c(-c2ccccn2)nc2cccc(C)n12 was read as CBX7 AlphaScr 0.24*.
For COc1ccc(S(=O)(=O)N(C)CCc2ccccn2)cc1 the results were CBX7 AlphaScr 0.94.
Screening Cc1ccc(Nc2nc(-c3ccccc3)cs2)cc1Cl returned CBX7 AlphaScr 0.72.
Cc1ccc(N2C(=O)c3ccccc3C2Nc2ccc(Cl)cc2Cl)nc1 (centres undefined) was read as CBX7 AlphaScr 0.87.
Screening Clc1ccc(SCc2nc3sccn3c2Br)cc1 returned CBX7 AlphaScr 0.98.
Screening Cc1cc(C)nc(Sc2nnc(-c3ccccc3)c3ccccc23)n1 returned CBX7 AlphaScr 0.91.
For CCCCN(CCCNC(=O)C1CC(=O)N(CCc2ccccc2)C1)c1ccccc1 (centres undefined) the results were CBX7 AlphaScr 0.5*.
Cc1cc(C)c(S(=O)(=O)Nc2cccc3cccnc23)c(C)c1 was read as CBX7 AlphaScr 1.3.
For Clc1ccc(C(c2ccc(Cl)cc2)N2CCN(CCCc3c[nH]c4ccccc34)CC2)cc1 the results were CBX7 AlphaScr 0.6.
Cc1ccccc1Nc1c(-c2c[nH]c3ccccc23)nc2c(C)cccn12 was read as CBX7 AlphaScr 0.8.
`Cc1cccc(Nc2nc(-c3ccccn3)cs2)c1` gave CBX7 AlphaScr 0.16*.
For O=S(=O)(c1cccc(Cl)c1)N(CCCN1CCOCC1)Cc1cccs1 the results were CBX7 AlphaScr 0.87.
CCC(=O)Nc1nc(C)c(-c2csc(Nc3ncccn3)n2)s1 was read as CBX7 AlphaScr 1.1.
COc1ccc(N(CC(=O)N2CCn3c2nc2ccccc23)S(=O)(=O)c2cccnc2)cc1 was read as CBX7 AlphaScr 0.94.
`CCCCCn1c(CNC(=O)c2cccc(C)c2)nc2ccccc21` gave CBX7 AlphaScr 1.1.
Screening COc1cc2c(c(CO)c1OC)CC1c3c(cc4c(c3OC)OCO4)CCN1C2 (centres undefined) returned CBX7 AlphaScr 0.99.
Cc1ccc(-c2nc3cnccn3c2Nc2ccc(C(C)C)cc2)cc1 was read as CBX7 AlphaScr 0.91.
COC(=O)c1c[nH]n2c(=O)c(Cc3ccc(F)cc3Cl)c(C)nc12 was read as CBX7 AlphaScr 1.3.
Screening Clc1ccc(OCc2nc3ccccc3n2CCc2ccccc2)cc1 returned CBX7 AlphaScr 1.
`CCCCNC(=O)c1c[nH]n2c(=O)c(Cc3ccccc3F)c(C)nc12` gave CBX7 AlphaScr 0.81.
`Cc1ccc(Nc2cc(C)c3c(O)cccc3n2)cc1F` gave CBX7 AlphaScr 0.92.
`O=C(CSc1nnnn1-c1ccc(Cl)cc1)Nc1ccccc1Cl` gave CBX7 AlphaScr 0.86.
Screening COc1ccc(N2C(=O)c3ccc(C(=O)Nc4ccccc4C(=O)O)cc3C2=O)cc1 returned CBX7 AlphaScr 1.1.
Screening COCc1nnc(NC(=O)c2ccc(S(=O)(=O)N(C)C3CCCCC3)cc2)o1 returned CBX7 AlphaScr 0.16*.
For O=S(=O)(c1ccccc1)c1nc(-c2ccccc2F)oc1N1CCCCCC1 the results were CBX7 AlphaScr 0.98.
Screening CC(=O)Nc1ccc(S(=O)(=O)Nc2cccc3cccnc23)cc1 returned CBX7 AlphaScr 0.045*.
